From PubChem
Hits are enriched below; roughly 2.6% of the tested compounds scored in any of these assays.
TLR4 MyD88 comp = blocks binding of human TLR4 to MyD88 | O00206+Q99836 | AID 861 | inhibition, % at 8.4 µM | 200,000 compounds, 0.18% hits | HeLa CL3-4 TLR4/MyD88 BLA complementation, FRET ratio; in the data active means inhibition above about 25%
Exocytosis inh = lytic granule exocytosis inhibition | inhibition, % at 10 µM | TALL-104 LAMP-1 surface exposure, flow cytometry; cells stimulated with thapsigargin and PMA | AID 651702 | 360,000 compounds, 0.66% hits;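 active means inhibition above about 55%, limit read from the data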
TLR9-MyD88 block = blocks human TLR9 binding to MyD88; Q9NR96+Q99836; CHO BLA complementation TLR9-MyD88, CCF4 FRET ratio; inhibition, % at 4.98 µM; 340,000 compounds, 0.21% hits;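 active means inhibition above the mean over all tested compounds plus 3 SD, cut at about 21% in these data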
NOD2 RIPK2 PPI = blocks binding of human NOD2 to RIPK2; O43353; CHO BLA complementation NOD2-RIPK2, CCF4 ratio; inhibition, % at 4.98 µM; 360,000 compounds, 0.38% hits; AID 624267; in the data active means inhibition above about 21%
PRMT1 FP inh = blocks human protein arginine methyltransferase 1; 370,000 compounds, 1.3% hits; Q99873; inhibition, % at 2.79 µM; AID 652257; recombinant PRMT1, activity-based probe fluorescence polarization;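 active means inhibition above about 21% made by adding two undisclosed values, limit read from the data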
ABHD5-PLIN5 inh = blocks binding of human ABHD5 to perilipin-5; Q00G26+Q8WTS1; Split G. princeps luciferase complementation, luminescence, 4 h; inhibition, % at 4 µM; 360,000 compounds, 0.78% hits; AID 602281;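 active means inhibition above the mean inhibition across every tested compound plus 3 SD, cut at about 22% in these data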
PRMT1 confirm = PRMT1 (human) inhibition, FP confirmation. shares compounds with PRMT1 FP inh. recombinant His-PRMT1, activity-based probe fluorescence polarization. inhibition, % at 2.79 µM. 3,300 compounds, 42% hits. AID 687036;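 active means mean inhibition across replicates above the hit cutoff derived for the earlier primary screen, cut at about 22% in these data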
Of the large screens only hits and unclear results are named; the others gave an inactive call (follow-up assays come after a bar, where shown).

CC(=O)c1cccc(OCc2cc(C(=O)N(C)Cc3ccc(C)o3)no2)c1	PRMT1 FP inh 32.2 (no result: TLR4 MyD88 comp) | PRMT1 confirm 47.4
CN(C)CCNC(=O)c1cccc(-c2cnc3c(NC=O)cc(-c4cccs4)cn23)c1	none (no result: TLR4 MyD88 comp, TLR9-MyD88 block)
O=C(CSc1ccc(-c2cccs2)nn1)c1cccs1	PRMT1 FP inh 27.9 | PRMT1 confirm inactive
Cc1ccc(NS(=O)(=O)c2ccccc2[N+](=O)[O-])cc1S(=O)(=O)N1CCCCC1	none (no result: TLR4 MyD88 comp)
CN(C(=O)NC1CCCCC1)[C@H]1C[C@H]2c3[nH]c4ccccc4c3CCN2C(=O)[C@H]1CO	PRMT1 FP inh 33 (no result: TLR4 MyD88 comp) | PRMT1 confirm inactive
COC(=O)[C@]12C[C@H](CC(=O)NCCCN3CCCC3=O)C(=O)N(Cc3ccccc3)C1=C[C@H](C(C)(C)C)O[C@@H]2C	none (no result: TLR4 MyD88 comp, Exocytosis inh, TLR9-MyD88 block, NOD2 RIPK2 PPI, ABHD5-PLIN5 inh)
CS(=O)(=O)N1C[C@]2(c3ccccc3)CC1Cc1ccccc12	none (no result: TLR4 MyD88 comp, Exocytosis inh, TLR9-MyD88 block, NOD2 RIPK2 PPI, ABHD5-PLIN5 inh)
Cc1ccc[n+](-c2nc([O-])sc2C=O)c1	PRMT1 FP inh 57.6 | PRMT1 confirm 62.5
Cc1ccc(-c2nc(N)sc2CC(=O)OCC(=O)N2C(C)CCCC2C)cc1 (stereo not given)	PRMT1 FP inh 48.6 | PRMT1 confirm inactive
CC1CCN(C(=O)COC(=O)/C=C/c2ccc(Br)o2)CC1	PRMT1 FP inh 36.4 (no result: TLR4 MyD88 comp) | PRMT1 confirm inactive
Cc1cc(Oc2cccc3c2S(=O)(=O)N([C@H](C)c2ccccc2)C[C@@H](COCc2ccccc2)O3)cc(C)c1C	none (no result: TLR4 MyD88 comp, Exocytosis inh, TLR9-MyD88 block, NOD2 RIPK2 PPI, ABHD5-PLIN5 inh)
CS/C(=N\S(=O)(=O)c1cccs1)NC(=O)CSc1nc2ccccc2s1	PRMT1 FP inh 28.3 | PRMT1 confirm 33.2
CCOC(=O)CSc1nc2c(sc(=S)n2-c2ccccc2)c(=O)n1-c1ccc(OC)cc1OC	none (no result: TLR4 MyD88 comp)
CCOC(=O)C1=CCN(S(=O)(=O)c2ccc(C)cc2)C1c1ccc(C(C)C)cc1 (stereo not given)	none (no result: TLR4 MyD88 comp, TLR9-MyD88 block)
CCOC(=O)C(C)(C)Oc1cccc2c1S(=O)(=O)c1ccccc1-2	none (no result: TLR4 MyD88 comp)
CCOC(=O)[C@]12CCC=C1N(Cc1ccc(Cl)cc1Cl)C(=O)[C@H](CC(=O)NCc1ccc(C)o1)C2	PRMT1 FP inh 35 (no result: TLR4 MyD88 comp, TLR9-MyD88 block) | PRMT1 confirm inactive
CCOC(=O)C1CCN(C2CC(=O)N(c3ccc(OCC)cc3)C2=O)CC1 (stereo not given)	PRMT1 FP inh 45.4 | PRMT1 confirm inactive
COc1ccc(N2C(=O)c3[nH]nc(-c4ccccc4)c3C2c2cccc(C(F)(F)F)c2)cc1 (stereo not given)	none (no result: TLR4 MyD88 comp, Exocytosis inh, TLR9-MyD88 block, NOD2 RIPK2 PPI, ABHD5-PLIN5 inh)
COc1ccc(C(=O)Oc2ccc(C(=S)N3CCOCC3)cc2)cc1	PRMT1 FP inh 57 | PRMT1 confirm inactive
Cc1cc(C)c2c(N)c(C(=O)Nc3ccccc3F)sc2n1	none (no result: TLR4 MyD88 comp)
CCCN(CC(=O)Nc1ccc(F)c(F)c1F)C(=O)Cc1ccc(S(=O)(=O)N2CCOCC2)s1	none (no result: TLR4 MyD88 comp)
COCc1[nH]c(=S)c(C#N)cc1C(=O)OC	PRMT1 FP inh 35 (no result: TLR4 MyD88 comp) | PRMT1 confirm inactive
Cc1ccc2nc(N3C(=O)C(O)=C(C(=O)c4ccco4)C3c3cccs3)sc2c1 (stereo not given)	PRMT1 FP inh 35 | PRMT1 confirm inactive
NCCc1nnc(SCC(=O)Nc2cccc(Cl)c2)o1	PRMT1 FP inh 25 (no result: TLR4 MyD88 comp) | PRMT1 confirm inactive
CCN(CC)S(=O)(=O)c1ccc(N2CCCCC2)c(NC(=O)/C(C#N)=C/c2ccc(OC)cc2)c1	none
Cc1ccc(N2C(=O)c3cccc4c(N)ccc(c34)C2=O)c2cccnc12	PRMT1 FP inh 94.1 (no result: TLR4 MyD88 comp) | PRMT1 confirm 119.2
CSc1ccccc1OCc1cc(C(=O)N(C)Cc2ccc3nsnc3c2)no1	none (no result: TLR4 MyD88 comp)
Cn1cccc1C(=O)OCC(=O)NCc1ccc2c(c1)OCO2	PRMT1 FP inh 126 (no result: TLR4 MyD88 comp) | PRMT1 confirm inactive
CCOC(=O)C1=C(C)N=c2s/c(=C\c3ccc(OCC(=O)O)cc3)c(=O)n2C1c1ccccc1 (stereo not given)	PRMT1 FP inh 34 (no result: TLR4 MyD88 comp) | PRMT1 confirm inactive
FC(F)(F)c1ccccc1NC(=S)OCCN1CCCC12CCC(c1ccccc1)CC2 (stereo not given)	PRMT1 FP inh 42 (no result: TLR4 MyD88 comp, Exocytosis inh, TLR9-MyD88 block, NOD2 RIPK2 PPI, ABHD5-PLIN5 inh) | PRMT1 confirm 25
O=C1C=CC(=O)N1CCCCCCN1C(=O)C=CC1=O	PRMT1 FP inh 93 (no result: Exocytosis inh, TLR9-MyD88 block, NOD2 RIPK2 PPI, ABHD5-PLIN5 inh) | PRMT1 confirm 90
CCOC(=O)C1=C(C)N=c2s/c(=C/c3cccc(OCC(=O)O)c3)c(=O)n2C1c1ccc(F)cc1 (stereo not given)	PRMT1 FP inh 41 (no result: TLR4 MyD88 comp, Exocytosis inh, TLR9-MyD88 block, NOD2 RIPK2 PPI, ABHD5-PLIN5 inh) | PRMT1 confirm inactive
O=c1c2ccccc2sn1-c1ccc(S(=O)(=O)N2CCCC2)cc1	PRMT1 FP inh 95 | PRMT1 confirm 97
C[C@H]1CN([C@@H](C)CO)C(=O)CCCn2nncc2CO[C@H]1CN(C)C(=O)Nc1ccnc(N2CCOCC2)c1	none (no result: TLR4 MyD88 comp)
